Assay: modulators of HCV replicon luciferase signal, primary screen, HCV replication inhibitor project, Huh7 cells, luciferase reporter (AID 1109);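 further: huh7 hepatoma cells harbouring a luciferase neomycin HCV replicon reporter; luciferase luminescence as measure of HCV replicon replication; test concentration not given here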
Settings: 48 h, higher = more signal

Row | Compound | z-score
1 | O=C(O)[C@@H]1[C@@H]2C(=O)N(c3ccccc3)C(=O)[C@@H]2C[C@@H]1Sc1ccccc1 | 0.0105
2 | CCCCN1CC=CC23O[C@@H]4/C=C\CCC(C)OC(=O)C4[C@H]2C(=O)N(CCCO)[C@@H]3C1=O (stereo not given in full) | -0.398
3 | CN(C)C(=O)[C@]1(CCC(=O)OC(C)(C)C)N=C(c2ccc(OCCCO)cc2)O[C@@H]1c1ccccc1CN=[N+]=[N-] | -2.19
4 | CCCCCC1=C2CNC(C)(C(=O)OC)C=C2C(C)C1=O (stereo not given) | -0.654
5 | CCOC(=O)C[C@H]1[C@H](OC(=O)c2cc3ccccc3oc2=O)[C@@H](NC(=O)c2ccc3ccccc3n2)c2cc(OCCCO)ccc2N1C(=O)Cc1ccc(OC)cc1 | -1.96
6 | CS(=O)(=O)CCOC(=O)C1=CC(CCCO)=CC(c2ccc(CN3CCCC3)cc2)N(Cc2sc3ccccc3c2Cl)C=C1C(=O)OCCS(C)(=O)=O (stereo not given) | -2.64
7 | NC(=O)NCC#Cc1ccc2c(c1)[C@]1(C(=O)N2)[C@H](c2ccccc2OCCO)N2[C@H](c3ccccc3)[C@H](c3ccccc3)OC(=O)[C@H]2[C@@H]1C(=O)NC[C@H](O)c1ccccc1 | -0.651
8 | CC(C)N1C(=O)c2ccccc2[C@@H](C(=O)NCCN2CCOCC2)[C@@H]1c1ccc(CO)cc1 | -0.476
9 | COCCOC(=O)N1C(=O)[C@@]2(c3cc(C#CC4=CCCCC4)ccc31)[C@H](C(=O)Nc1nc3ccccc3s1)[C@H]1C(=O)O[C@H](c3ccccc3)[C@H](c3ccccc3)N1[C@@H]2c1ccc(O)cc1 | -1.1
10 | COc1ccc(CCNC(=O)[C@@]2(Sc3ccc(C)cc3)CC(=O)N(Cc3ccccc3C(F)(F)F)[C@@H]2c2ccc(CO)cc2I)cc1 | -2.42
11 | COc1ccc([Si](C)(C)[C@H]2[C@H](CC(=O)N3CCC[C@H]3CO)O[C@@]3(C(=O)N(Cc4ccc(N5CCOC5=O)cc4)c4ccccc43)[C@@H]2C)cc1 | -2.52
12 | COc1cc(OC)c(C(O)C2C=CC3C(=O)N(Cc4ccccc4)C(=O)C3N2n2cnnc2)cc1Br (stereo not given) | -1.61
13 | [N-]=[N+]=Nc1ccccc1C[C@@]1(C(=O)N2CCOCC2)N=C(c2ccc(OCCCO)cc2)O[C@@H]1c1ccccc1 | -1.57
14 | Cc1ccc(C(C)CC(O)C2C=CC3C(=O)N(c4ccccc4)C(=O)C3N2Nc2ccccc2)o1 (stereo not given) | -0.741
15 | CCOC(=O)C[C@H]1[C@H](OC(=O)c2ccc(C(=O)c3ccccc3)cc2)[C@@H](NC(=O)c2ccc(-c3ccccc3)cc2)c2cc(OCCCO)ccc2N1C(=O)Cc1ccc(OC)cc1 | -0.751
16 | CCOC(=O)C1=C[C@@H](C(C)C)N(S(=O)(=O)c2ccc(C)cc2)[C@H]1c1ccc(C(F)(F)F)cc1 | -0.972
17 | C=C[C@H]1C(C(=O)OCC)=CC[C@@H](c2ccccc2)N1S(=O)(=O)c1ccc(C)cc1 | -2.78
18 | CCCCCCCCCCC(O)C1C=CC2C(=O)N(c3ccccc3)C(=O)C2N1Nc1ccc(C#N)cc1 (stereo not given) | -1.57

Row | Compound | z-score
19 | O=C1C[C@]2(c3ccc([N+](=O)[O-])cc3)C(=O)N(C3CC3)c3cc(CO)ccc3[C@H]2N1CC12CC3CC(CC(C3)C1)C2 | -0.479
20 | C=C[C@H](C)[C@H](OC(=O)Nc1ccc(SC)cc1)c1ccc(OCCO)cc1 | -1.19
21 | O=C1OCCC=C[C@H]2OC34C=CCN(c5ccc6ccccc6c5)C(=O)[C@H]3N(CCCO)C(=O)[C@@H]4C12 (stereo not given in full) | -0.24
22 | CCCCN1CC=CC23O[C@@H]4/C=C\CCCOC(=O)C4[C@H]2C(=O)N(CCO)[C@@H]3C1=O (stereo not given in full) | -0.219
23 | COc1cc2c(cc1O)C(c1cccs1)N(Cc1cc3c(cc1Br)OCO3)CC2 (stereo not given) | -2.05
24 | CCCC[C@@H](O)C1=C(COc2ccccc2)C[C@H]2C(=O)N(Cc3ccccc3)C(=O)[C@H]2[C@H]1CO | -2.3
25 | COc1cc(C(O)C2C=CC3C(=O)N(C)C(=O)C3N2Nc2ccccc2)cc(OC)c1OC (stereo not given) | 0.461
26 | COCCOC(=O)N1C(=O)[C@@]2(c3cc(C#CCCO)ccc31)[C@H](c1ccc(OCCO)cc1)N1[C@H](c3ccccc3)[C@H](c3ccccc3)OC(=O)[C@H]1[C@@H]2C(=O)Nc1nc2ccccc2s1 | -1.13
27 | C=CCNC(=O)[C@@H]1[C@H]2C(=O)O[C@H](c3ccccc3)[C@H](c3ccccc3)N2[C@H](c2ccc(OCCO)cc2)[C@@]12C(=O)N(C(=O)OCCOC)c1ccc(C#Cc3ccc(OC)cc3)cc12 | -1.14
28 | N#Cc1ccc(NN2C(C(O)c3ccc(Br)cc3)C=CC3C(=O)N(c4ccccc4)C(=O)C32)cc1 (stereo not given) | -0.431
29 | CCCC=C(CCC)[C@@H](NC(=O)C(C)(C)C)c1ccc(C(=O)OC)cc1 | -1.01
30 | CO[C@H]1O[C@H](CO)[C@@H](OC(=O)Nc2ccc(Br)cc2)[C@@H]2OC(=O)[C@@H](Cc3ccccc3)C/C=C/C[C@H](Cc3ccccc3)C(=O)O[C@@H]12 | -3.75
31 | C#CCN(Cc1ccccc1Br)[C@H](/C=C/c1ccccc1)[C@@H](O)Cc1ccccc1 | -1.42
32 | CCCCCN1CC=CC23O[C@@H]4/C=C\CCCOC(=O)C4[C@H]2C(=O)N(C(C)CO)[C@@H]3C1=O (stereo not given in full) | -0.646
33 | CCCCCN1CC=CC23O[C@@H]4C=CCCOC(=O)C4[C@H]2C(=O)N(CCCCCCO)[C@@H]3C1=O (stereo not given in full) | 0.525
34 | NC(=O)[C@@]1(Cc2ccccc2)COC(c2ccc(OCCCO)cc2)=N1 | 1.84
35 | COC(=O)[C@@]1(Cc2ccc(OC)cc2)[C@H]2c3cc(C(=O)N4CCCC4)n(CCO)c3C[C@H]2CN1C(=O)c1ccccc1 | -0.474

From PubChem BioAssay
